From PubChem BioAssay (Tox21) come the findings set out here.

The structures appear in SMILES notation. Records with an inconclusive call do not appear. Unmarked numbers belong to inactive results. Calls follow the shape of the full dose curve.
% is scaled to controls: 0 for no effect and ±100 for the full control effect.

In the test the target is Peroxisome proliferator-activated receptor gamma (Homo sapiens) (UniProt P37231). Kind of test: qHTS assay to identify small molecule antagonists of the peroxisome proliferator-activated receptor gamma (PPARg) signaling pathway (AID 743191). Also: nearly all actives have a fitted effect of over 30% in size. The conditions noted are these: HEK293H PPARg-UAS-bla, beta-lactamase ratio, antagonist, 17 h; series mostly up to 62.6 µM; ratio activity, negative = inhibition: at the top concentration. The source says: U.S. Tox21 Program National Center for Advancing Translational Sciences [NCATS] NIH Chemical Genomics Center [NCGC] U.S. Environmental Protection Agency [EPA] National Institutes of Environmental Health Sciences [NIEHS] National Toxicology Program [NTP] U.S. Food and Drug Administration [FDA] Tox21 Assay Overview: The peroxisome proliferator-activated receptors (PPARs) are lipid-activated transcription factors of the nuclear receptor superfamily with three distinct subtypes namely PPAR alpha, PPAR delta (also called PPAR beta) and PPAR gamma (PPARg). All these subtypes heterodimerize with Retinoid X receptor (RXR) and these heterodimers regulate transcription of various genes. PPAR-gamma receptor (glitazone receptor) is involved in the regulation of glucose and lipid metabolism. To identify the compounds that inhibit PPAR-gamma signaling, GeneBLAzer PPAR gamma UAS-bla HEK293H cell line (Invitrogen, Carlsbad, CA, USA) containing a beta-lactamase reporter gene under control of an Upstream Activator Sequence (UAS) was used to screen the Tox21 compound library.
Peroxisome proliferator-activated receptor gamma (Homo sapiens), sequence (P37231 whole entry, looked up): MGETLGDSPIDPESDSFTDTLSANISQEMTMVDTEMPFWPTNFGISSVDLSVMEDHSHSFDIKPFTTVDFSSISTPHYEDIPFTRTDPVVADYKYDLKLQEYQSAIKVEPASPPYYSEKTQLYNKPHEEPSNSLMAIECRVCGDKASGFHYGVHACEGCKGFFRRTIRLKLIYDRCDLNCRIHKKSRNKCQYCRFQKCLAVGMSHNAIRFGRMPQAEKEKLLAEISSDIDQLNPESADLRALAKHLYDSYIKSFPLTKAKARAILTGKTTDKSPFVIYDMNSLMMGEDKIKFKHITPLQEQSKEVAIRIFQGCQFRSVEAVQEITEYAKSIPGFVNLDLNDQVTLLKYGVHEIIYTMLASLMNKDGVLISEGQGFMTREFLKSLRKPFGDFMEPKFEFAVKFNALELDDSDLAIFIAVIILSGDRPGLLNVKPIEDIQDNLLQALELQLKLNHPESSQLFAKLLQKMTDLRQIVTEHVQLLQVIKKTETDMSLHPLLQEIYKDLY
Tox21 Assay Protocol Summary: PPARg-bla cells were dispensed at 3000 cells/6uL/well in 1536-well black wall/clear bottom plates using a Multidrop Combi (Thermo Fisher Scientific, Waltham, MA) dispenser. After the assay plates were incubated at 37C and 5% CO2 for 5 h, 23 nL of compounds dissolved in DMSO, positive controls or DMSO only was transferred to the assay plate by a Pintool station (Kalypsys, San Diego, CA). The assay plates were incubated at 37C for 17 h. After 1 uL of LiveBLAzerTM B/G FRET substrate was added using a Bioraptr Flying Reagent Dispenser (FRD) workstation (Beckman Coulter, Indianapolis, IN, USA), the plates were incubated at room temperature for 1 h, and fluorescence intensity was measured by an Envision plate reader (PerkinElmer, Shelton, CT).
(In general: Quantitative high-throughput screening tests each substance at several concentrations.)
Regarding `CCN(CC)CC1CCCCN1CC(=O)N1c2ccccc2C(=O)Nc2cccnc21` (stereo not given), the “ratio activity, negative = inhibition” value is 0.76%. For the compound `O=C1CCCCCCCCCCC(=O)OCCO1`, the “ratio activity, negative = inhibition” value is 14.5%.

For `CN(CC1(C)CCCO1)S(=O)(=O)c1ccc(Cl)c(S(N)(=O)=O)c1` (stereo not given), the “ratio activity, negative = inhibition” value was 13%. Take `CC(C)c1ccccc1`: the “ratio activity, negative = inhibition” value is 1.45% [at 81.1 µM]. As for `CN1CCN(C2=Nc3cc(F)ccc3Cc3ccccc32)CC1`, the “ratio activity, negative = inhibition” value is -14.7%. For the compound `O=C(Cl)c1cccc([N+](=O)[O-])c1`, the “ratio activity, negative = inhibition” value was -5.77%. As for `COc1ccccc1OCC(O)COC(N)=O` (stereo not given), the “ratio activity, negative = inhibition” value was 16%. With `OCCN1CCN(CCO)CC1`, the “ratio activity, negative = inhibition” value was 1.54% [at 81.1 µM]. For the compound `Cc1cc(S(=O)(=O)O)c(N)cc1Cl`, the “ratio activity, negative = inhibition” value was 3.28% [at 81.1 µM]. On to `CCCCc1ccc2nc(NC(=O)OC)[nH]c2c1`, for which the “ratio activity, negative = inhibition” value was -5.38%. The result for `CS(=O)(=O)c1ccc([C@@H](O)[C@@H](CF)NC(=O)C(Cl)Cl)cc1` reads 8.3%; that for `CCCOCCC`, -0.957%; that for `CCCCCCCCCC/C=C/C#N`, 23.6%. In the case of `CC(C)Nc1nc(N)nc(Cl)n1`, the “ratio activity, negative = inhibition” value was 0.461%. Take `COc1nc(C)nc(NC(=O)NS(=O)(=O)c2ccccc2OCCCl)n1`: the “ratio activity, negative = inhibition” value was 2.62%. Turning to `O=C(O)c1cccc(Cl)c1Cl`, the “ratio activity, negative = inhibition” value is -12.4%.

As to `O=C(CCCl)NCc1ccccc1`, the “ratio activity, negative = inhibition” value is -1.37%. As to `C=C(C)C(=O)OCCOP(=O)(O)O`, the “ratio activity, negative = inhibition” value was 20.7% [at 81.1 µM].

Take `Cc1onc(-c2ccccc2)c1C(=O)Cl`: the “ratio activity, negative = inhibition” value is 3.48%. The result for `COc1cc(C)ccc1C(C)C` reads 13.5%; that for `COc1cc(N)c(Cl)cc1C(=O)NC1CCN(Cc2ccccc2)CC1`, 0.126%; that for `COC(=O)c1ccc(OC)cc1`, -7.62%.

`NC(=O)Cc1cccc(C(=O)c2ccccc2)c1N`: the “ratio activity, negative = inhibition” value is -2.08%. Then `CCCNC(C)C(=O)Nc1c(C)csc1C(=O)OC` (stereo not given), with -0.0127%; and `CC(C)OC(C)C`, with 1.78% [at 81.1 µM]; and `C[C@@H]1CN(c2c(F)c(F)c3c(=O)c(C(=O)O)cn(C4CC4)c3c2F)C[C@H](C)N1`, with -13.2% [at 29.1 µM].

For the compound `Cc1cc2c(s1)Nc1ccccc1N=C2N1CCN(C)CC1`, the “ratio activity, negative = inhibition” value is -18.3%.

Consider `Clc1cccc(-c2cc(Cl)cc(Cl)c2)c1`, for which the “ratio activity, negative = inhibition” value was 3.36%. In the case of `CCOC(=O)NCCC[Si](OCC)(OCC)OCC`, the “ratio activity, negative = inhibition” value is 6.15%. Regarding `Cc1c(C(=O)NCCO)[n+](=O)c2ccccc2n1[O-]`, the “ratio activity, negative = inhibition” value is 2.19%. Then `COc1ccc2nc(NC(=O)Nc3ccccc3)sc2c1`, with -2.24%; and `OCC(CBr)(CBr)CBr`, with -21.5%. Then `CCCN(CCC)C(=O)C(CCC(=O)O)NC(=O)c1ccccc1` (stereo not given), with 4.23%; and `Oc1ccccc1C=NCc1ccccc1`, with 6.57%. Consider `CCCNC(C)(C)COC(=O)c1ccccc1`, for which the “ratio activity, negative = inhibition” value is -9.4%. With `CC(Oc1c(Cl)cccc1Cl)C1=NCCN1` (stereo not given), the “ratio activity, negative = inhibition” value is -0.185%.

Consider `C[C@@H]1CN(c2c(F)c(N)c3c(=O)c(C(=O)O)cn(C4CC4)c3c2F)C[C@H](C)N1`, for which the “ratio activity, negative = inhibition” value is -3.47% [at 29.1 µM].

Take `CCN[C@H]1CN(CCCOC)S(=O)(=O)c2sc(S(N)(=O)=O)cc21`: the “ratio activity, negative = inhibition” value is 4.46%.

On to `CN1[C@@H]2CC[C@H]1CC(OC(=O)c1c[nH]c3ccccc13)C2` (stereo not given in full), for which the “ratio activity, negative = inhibition” value is 10.2%. Then `CC1=C(O)C(=O)OC1C` (stereo not given), with 15.9%.
